This note sets out measurements from the supplement of paper PMC6555819.

Assay in all cases: PBM binding z-score (relative to random genomic background probes); higher = stronger binding; sequences stand for … in GC…GCGATTGACAGCGTAGAATGAAGG
Test [1] relates to FXR:RXRa (NR concentration 270 nM, RXRa partner concentration 90 nM). In a few lines:
(§1)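 Regression normalization was applied to scanned fluorescence from custom Agilent 4×180K protein-binding microarrays. Before scanning, arrays were incubated 1 h with ligand-free nuclear receptor dimers, and binding was detected with antibodies against each partner (one per run). Binding z-scores use the random background probes as reference.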

Test [2] concerns LXRa:RXRa (NR concentration 270 nM, RXRa partner concentration 90 nM). In a few lines:
as §1

Test [3] relates to LXRa homodimer (NR concentration 270 nM). The method, boiled down:
as §1

In test [4] the test system is LXRb:RXRa (NR concentration 270 nM, RXRa partner concentration 90 nM). In a few lines:
as §1

Test [5] has as its system LXRb homodimer (NR concentration 270 nM). In a few lines: as §1
The test system of test [6] is PPARa:RXRa (NR concentration 270 nM, RXRa partner concentration 90 nM). In a few lines:
as §1

Test [7] deals with PPARg:RXRa (NR concentration 180 nM, RXRa partner concentration 90 nM). In a few lines: as §1
For test [8], the system named is PPARg:RXRa 270nM:90nM, anti-RXR (NR concentration 270 nM, RXRa partner concentration 90 nM). In a few lines: as §1
Test [9] concerns PPARg:RXRa 30nM:10nM, anti-RXR (NR concentration 30 nM, RXRa partner concentration 10 nM). In a few lines: as §1
Test [10] concerns PPARg:RXRa 90nM:30nM, anti-RXR (NR concentration 90 nM, RXRa partner concentration 30 nM). The method, boiled down:
as §1

Test [11] relates to PPARg:RXRa DBDmut IVT, anti-RXR (DBD mutation: RXRa K156A/R161A, NR concentration 270 nM, RXRa partner concentration 90 nM). In a few lines:
as §1

Test [12] deals with PPARg:RXRa IVT, anti-PPARg (NR concentration 270 nM, RXRa partner concentration 90 nM). In a few lines: as §1
Test [13] relates to PPARg DBDmut:RXRa IVT, anti-PPARg (DBD mutation: PPARg1 K132A/R137A, NR concentration 270 nM, RXRa partner concentration 90 nM). In a few lines: as §1
The subject of test [14] is PPARg DBDmut IVT, anti-PPARg (DBD mutation: PPARg1 K132A/R137A, NR concentration 270 nM). The method, boiled down:
as §1

The test system of test [15] is PPARg homodimer (NR concentration 180 nM). In a few lines: as §1
In test [16] the test system is PXR:RXRa (NR concentration 270 nM, RXRa partner concentration 90 nM). The method, boiled down:
as §1

Test [17] deals with PXR homodimer (NR concentration 270 nM). The method, boiled down: as §1
Test [18] concerns RARa:RXR (NR concentration 270 nM, RXRa partner concentration 90 nM). The method, boiled down: as §1
Test [19] deals with RARa homodimer (NR concentration 270 nM). In a few lines: as §1
Test [20] relates to RARb:RXRa (NR concentration 270 nM, RXRa partner concentration 90 nM). In a few lines: as §1

As to ATCGAAAGGTCGTGAGGTGAATATACAGAAAGGC, the PBM binding z-score in [1] is 5.8; in test [2], 4.42; in test [3], 0.33; in test [4], 3.66; in [5], 0.583; in [6] it was 5.66. In addition, the PBM binding z-score in test [7] amounted to 4.88; in test [8], 4.97; in [9], 2; in test [10], 3.71; in test [11], 0.388; in test [12], 2.93. Moreover, the PBM binding z-score turned out to be 1.73 in test [13]; 0.704 in test [14]; 2.17 in test [15]; 3.53 in test [16]; 0.656 in [17]; 4.96 in test [18]. Moreover, the results for the PBM binding z-score in test [19] and in test [20] were 1.14 and 4.12, respectively.
With ATACCAAGGTGATCGTGAGGTCGATGATACTAAC, the PBM binding z-score was 1.46 in [1]; 0.961 in [2]; 0.482 in [3]; 0.993 in test [4]; -0.149 in test [5]; 1.34 in [6]. Also, the PBM binding z-score came out at 0.934 in test [7]; 0.585 in test [8]; 0.169 in [9]; 0.24 in [10]; 0.508 in test [11]; 1.52 in test [12]. The PBM binding z-score in [13] was 0.609; in test [14] it was 0.528; in test [15], 0.828; in test [16], 1.91; in test [17], 0.391; in [18], 1.9. Also, the PBM binding z-score in test [19] stood at 0.262; in test [20] it was 1.55.
For TCGAGTAAGTTAGTCGGGGCATTCAGCCAACATA, the PBM binding z-score is -1.52 in [1]; -0.541 in test [2]; -0.717 in test [3]; -0.128 in test [4]; -0.869 in test [5]; 0.00256 in [6]. The PBM binding z-score in [7] was -0.588; in test [8] it was 0.158; in [9], 0.928; in [10], 0.486; in test [11], 0.848; in test [12], -0.156. The PBM binding z-score in [13] is -0.534; in [14], -0.684; in test [15] it was -0.634; in test [16] it was -0.346; in test [17] it was -0.239; in test [18], -0.154. Further, the results for the PBM binding z-score in [19] and in test [20] were -0.863 and -0.272, respectively.
Take CCTAGCATGCCAGGGTCACTCAAGCATTTCGCTT: the PBM binding z-score in test [1] is 2.11; in [2], 1.85; in [3], -0.459; in test [4], 2.23; in test [5] it was -0.94; in [6], 3.15. Further, the PBM binding z-score was 0.542 in [7]; 1.23 in test [8]; -0.373 in test [9]; 0.276 in [10]; -0.246 in [11]; 0.391 in [12]. Also, the PBM binding z-score was -0.691 in [13]; -1.32 in test [14]; 0.817 in test [15]; 2.61 in [16]; -0.116 in test [17]; 3.17 in [18]. Moreover, the PBM binding z-score in test [19] was -0.337; in test [20], 2.35.
Take TCGTGTAGATCAAGCAGGTTAAGAAAGCCTGAGT: the PBM binding z-score in test [1] was 0.141; in test [2] it was 0.107; in test [3] it was -0.392; in test [4], 0.143; in [5], -0.921; in test [6], 0.588. In addition, the PBM binding z-score in test [7] is -0.429; in test [8], 0.747; in [9], 2.07; in test [10], 1.61; in [11], 1.24; in test [12], -0.0546. Besides, the PBM binding z-score in [13] was -0.931; in test [14], -0.429; in [15] it was 0.148; in [16] it was 0.421; in test [17], 0.251; in [18], 0.318. The PBM binding z-score in test [19] was determined as 0.0709; in test [20], 0.0461.
As to TCTGCTAGGTCAACGATGGTGAGCTAATCTGCTA, the PBM binding z-score in test [1] is 2.96; in test [2], 1.8; in test [3], -0.337; in test [4] it was 1.15; in test [5], -0.262; in test [6], 2.95. For the same sequence, the PBM binding z-score came out at 2.17 in test [7]; 3.07 in test [8]; 1.74 in [9]; 2.39 in test [10]; 4.06 in test [11]; 4.11 in [12]. For the same sequence, the PBM binding z-score in test [13] was 0.101; in [14] it was -0.356; in test [15], 0.2; in test [16], 0.739; in [17] it was -1.18; in test [18] it was 1.68. Besides, the PBM binding z-score in [19] is -1.07; in test [20], 3.98.
For the sequence TCTTGTAGATCAACAGGAGGGTAAGAAAGATCGA, the PBM binding z-score is 0.289 in test [1]; 0.24 in [2]; -0.818 in [3]; 0.0772 in test [4]; -0.238 in test [5]; 0.374 in [6]. Besides, the PBM binding z-score was -0.102 in test [7]; 1.06 in test [8]; 2.25 in [9]; 1.7 in test [10]; 1.73 in [11]; 0.871 in test [12]. In addition, the PBM binding z-score is 0.452 in [13]; 0.0976 in test [14]; -0.361 in test [15]; 0.00133 in test [16]; -0.381 in test [17]; -0.112 in test [18]. For the same sequence, the values for the PBM binding z-score in [19] and in test [20] were 0.0256 and 0.107, respectively.
